Inconclusive results are not listed. Active and inactive are the calls of the source. The call rests on the fitted dose curve; in most records, active means well fitted curve in the direction sought with a large enough effect; inconclusive means small, poorly fitted or top-dose-only effect, or another doubt; inactive means no such curve, though single readings can be large; an effect the other way counts as inactive or inconclusive.
Legend:
[1] = qHTS of pediatric cancer cell lines to identify multiple opportunities for drug repurposing: Confirmatory screen for NB1643 cells (AID 1347109); further: nearly all actives have a fitted effect of over 45% in size; further: potency means the concentration at half of the fitted maximal effect
Method in brief: (§1)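 Cells (500-1,000/well) rested 5 h, then received compounds for 48 h; metabolically active cells were measured by CellTiter-Glo luminescence. Final concentrations spanned up to 46 µM (MIPE, 11-point) or 0.59 nM-46 µM (NPC, 8-point) in primary screens, 11-point in follow-ups.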

[2] = qHTS of pediatric cancer cell lines to identify multiple opportunities for drug repurposing: Confirmatory screen for A673 cells (AID 1347110);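 further: cells exposed to compound for 48 h before the viability read; nearly all actives have a fitted effect of over 65% in size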; further: potency means the concentration at half of the fitted maximal effect
Method in brief: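 Cells plated at 500-1,000/well were treated five hours later with multi-point dilutions up to 46 µM final. After two days, CellTiter-Glo was added and luminescence read.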

[3] = qHTS of pediatric cancer cell lines to identify multiple opportunities for drug repurposing: Confirmatory screen for SK-N-MC cells (AID 1347111);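 further: cells exposed to compound for 48 h before the readout; nearly all actives have a fitted effect of over 70% in size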; further: potency means the concentration at half of the fitted maximal effect
Method in brief: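 Seed 500-1,000 cells/well; rest 5 h at 37 degrees C. Pin-transfer compounds, 11-point titration. Incubate 48 h. Add CellTiter-Glo, 15 min RT, read luminescence.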

[4] = qHTS of pediatric cancer cell lines to identify multiple opportunities for drug repurposing: Confirmatory screen for BT-12 cells (AID 1347112); further: potency means the concentration at half of the fitted maximal effect;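 further: viability read after 48 h of compound exposure; nearly all actives have a fitted effect of over 55% in size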
Method in brief: as §1

[5] = qHTS of pediatric cancer cell lines to identify multiple opportunities for drug repurposing: Confirmatory screen for LAN-5 cells (AID 1347113); further: nearly all actives have a fitted effect of over 65% in size; further: potency means the concentration at half of the fitted maximal effect
Method in brief: as §1

[6] = qHTS of pediatric cancer cell lines to identify multiple opportunities for drug repurposing: Confirmatory screen for NB-EBc1 cells (AID 1347115);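 further: cells exposed to compound for 48 h before the viability read; nearly all actives have a fitted effect of over 45% in size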; further: potency means the concentration at half of the fitted maximal effect
Method in brief: as §1

[7] = qHTS of pediatric cancer cell lines to identify multiple opportunities for drug repurposing: Confirmatory screen for BT-37 cells (AID 1347117); further: nearly all actives have a fitted effect of over 55% in size; further: potency means the concentration at half of the fitted maximal effect
Method in brief: as §1

[8] = qHTS of pediatric cancer cell lines to identify multiple opportunities for drug repurposing: Confirmatory screen for TC32 cells (AID 1347118);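 further: cells exposed to compound for 48 h before the read; nearly all actives have a fitted effect of over 65% in size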; further: potency means the concentration at half of the fitted maximal effect
Method in brief: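 qHTS, TC32, 48 h drug treatment, CellTiter-Glo luminescence as a proxy for metabolically active cells; primary top concentration 46 µM (MIPE 11-pt, NPC 8-pt); confirmatory 11-pt.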

[9] = qHTS of pediatric cancer cell lines to identify multiple opportunities for drug repurposing: Confirmatory screen for control Hh wild type fibroblast cells (AID 1347121); further: nearly all actives have a fitted effect of over 70% in size
Method in brief: as §1

[10] = qHTS of pediatric cancer cell lines to identify multiple opportunities for drug repurposing: Confirmatory screen for U-2 OS cells (AID 1347122); further: nearly all actives have a fitted effect of over 65% in size; further: potency means the concentration at half of the fitted maximal effect
Method in brief: as §1

[11] = qHTS of pediatric cancer cell lines to identify multiple opportunities for drug repurposing: Confirmatory screen for Rh41 cells (AID 1347123);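 further: 48 h compound exposure; nearly all actives have a fitted effect of over 60% in size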; further: potency means the concentration at half of the fitted maximal effect
Method in brief: as §1

[12] = qHTS of pediatric cancer cell lines to identify multiple opportunities for drug repurposing: Confirmatory screen for RD cells (AID 1347124); further: potency means the concentration at half of the fitted maximal effect
Method in brief: as §1

[13] = qHTS of pediatric cancer cell lines to identify multiple opportunities for drug repurposing: Confirmatory screen for Rh18 cells (AID 1347125); further: nearly all actives have a fitted effect of over 55% in size; further: potency means the concentration at half of the fitted maximal effect
Method in brief: as §1

[14] = qHTS of pediatric cancer cell lines to identify multiple opportunities for drug repurposing: Confirmatory screen for Rh30 cells (AID 1347126); further: nearly all actives have a fitted effect of over 55% in size; further: potency means the concentration at half of the fitted maximal effect
Method in brief: as §1

[15] = qHTS of pediatric cancer cell lines to identify multiple opportunities for drug repurposing: Confirmatory screen for OHS-50 cells (AID 1347128); further: potency means the concentration at half of the fitted maximal effect
Method in brief: as §1

[16] = qHTS of pediatric cancer cell lines to identify multiple opportunities for drug repurposing: Confirmatory screen for SK-N-SH cells (AID 1347129);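 further: cells exposed to compound for 48 h before viability read; nearly all actives have a fitted effect of over 60% in size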; further: potency means the concentration at half of the fitted maximal effect
Method in brief: as §1

[17] = qHTS of pediatric cancer cell lines to identify multiple opportunities for drug repurposing: Confirmatory screen for SJ-GBM2 cells (AID 1347116); further: nearly all actives have a fitted effect of over 60% in size; further: potency means the concentration at half of the fitted maximal effect
Method in brief: (§2)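 Viability measured as metabolically active cells via CellTiter-Glo luminescence following 48 hours of compound exposure, 11-point dilutions in confirmatory testing. 500-1,000 cells/well plated 5 hours before dosing; controls were DMSO and 2.3 µM bortezomib.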

[18] = qHTS of pediatric cancer cell lines to identify multiple opportunities for drug repurposing: Confirmatory screen for MG 63 (6-TG R) cells (AID 1347119)
Method in brief: as §1

[19] = qHTS of pediatric cancer cell lines to identify multiple opportunities for drug repurposing: Confirmatory screen for Saos-2 cells (AID 1347127); further: potency means the concentration at half of the fitted maximal effect; nearly all actives have a fitted effect of over 60% in size
Method in brief: as §1

[20] = qHTS of pediatric cancer cell lines to identify multiple opportunities for drug repurposing: Confirmatory screen for DAOY cells (AID 1347114); further: nearly all actives have a fitted effect of over 65% in size
Method in brief: as §2

In the case of `NC(N)=Nc1nc(CSCCC(N)=NS(N)(=O)=O)cs1`, the Potency [1] is reported as “inactive”, the Potency [2] is reported as “inactive” and the Potency [3] is reported as “inactive”. The Potency [4] was “inactive”, the Potency [5] was “inactive” and the Potency [6] was “inactive”. The Potency [7] was “inactive”, the Potency [8] was “inactive” and the Potency [9] was “inactive”. The Potency [10] was “inactive”, the Potency [11] was “inactive” and the Potency [12] was “inactive”. For the same compound, the Potency [13] was “inactive”, the Potency [14] was “inactive” and the Potency [15] was “inactive”. For the same compound, the Potency [16] was “inactive”.

With `Nc1ccc(-c2ccc3ncc4ccc(=O)n(-c5cccc(C(F)(F)F)c5)c4c3c2)cn1` the Potency [1] was 369 nM (active), the Potency [2] was 185 nM (active) and the Potency [3] was 131 nM (active). For the same compound, the Potency [5] was 165 nM (active), the Potency [6] was 293 nM (active) and the Potency [17] was 233 nM (active). For the same compound, the Potency [7] was 117 nM (active), the Potency [8] was 73.7 nM (active) and the Potency [18] was 20.8 nM (active). For the same compound, the Potency [10] was 185 nM (active), the Potency [11] was 36.9 nM (active) and the Potency [12] was 233 nM (active). For the same compound, the Potency [13] was 928 nM (active), the Potency [14] was 329 nM (active) and the Potency [19] was 329 nM (active). For the same compound, the Potency [15] was 261 nM (active) and the Potency [16] was 296 nM (active).

With `Cc1ccc(C(=O)N(CCCN)[C@@H](c2oc3cc(Cl)ccc3c(=O)c2Cc2ccccc2)C(C)C)cc1` the Potency [1] was 6570 nM (active), the Potency [2] was 1.9 nM (active) and the Potency [3] was 5.9 nM (active). For the same compound, the Potency [4] was 10.4 nM (active), the Potency [5] was 14700 nM (active) and the Potency [6] was 8270 nM (active). The Potency [7] was 11.7 nM (active), the Potency [8] was 10.4 nM (active) and the Potency [10] was 36.9 nM (active). For the same compound, the Potency [11] was 9.3 nM (active), the Potency [12] was 16.5 nM (active) and the Potency [13] was 26100 nM (active). The Potency [14] was 23300 nM (active) and the Potency [15] was 9.3 nM (active).

With `CN(C)CC[C@H](CSc1ccccc1)Nc1ccc(S(=O)(=O)NC(=O)c2ccc(N3CCN(Cc4ccccc4-c4ccc(Cl)cc4)CC3)cc2)cc1[N+](=O)[O-]` the Potency [1] was 414 nM (active), the Potency [2] was 14700 nM (active) and the Potency [3] was 3690 nM (active). For the same compound, the Potency [4] was “inactive”, the Potency [5] was 414 nM (active) and the Potency [6] was 8270 nM (active). For the same compound, the Potency [8] was 20800 nM (active), the Potency [18] was 1470 nM (active) and the Potency [9] was “inactive”. The Potency [10] was 737 nM (active), the Potency [11] was 4650 nM (active) and the Potency [13] was 1310 nM (active).

For `CC1(C)CC(=O)c2c(C(F)(F)F)nn(-c3ccc(C(N)=O)c(NC4CCC(O)CC4)c3)c2C1` (configuration not stated), the Potency [1] was 165 nM (active), the Potency [2] was 147 nM (active) and the Potency [3] was 165 nM (active). The Potency [4] was “inactive”, the Potency [5] was 185 nM (active) and the Potency [6] was 261 nM (active). The Potency [7] was 104 nM (active), the Potency [8] was 165 nM (active) and the Potency [10] was 185 nM (active). The Potency [11] was 369 nM (active), the Potency [13] was 261 nM (active) and the Potency [14] was 369 nM (active). The Potency [16] was 264 nM (active).

For `CCNC(=O)c1noc(-c2cc(C(C)C)c(O)cc2O)c1-c1ccc(CN2CCOCC2)cc1`, the Potency [1] was 73.7 nM (active), the Potency [2] was 52.2 nM (active) and the Potency [3] was 82.7 nM (active). The Potency [5] was 52.2 nM (active), the Potency [6] was 293 nM (active) and the Potency [17] was 208 nM (active). For the same compound, the Potency [7] was 82.7 nM (active), the Potency [8] was 82.7 nM (active) and the Potency [10] was 117 nM (active). The Potency [11] was 46.5 nM (active), the Potency [12] was 73.7 nM (active) and the Potency [13] was 92.8 nM (active). The Potency [14] was 73.7 nM (active), the Potency [15] was 147 nM (active) and the Potency [16] was 132 nM (active).

With `CCC(=O)N1CCN(c2ccc(-n3c(=O)ccc4cnc5ccc(-c6cnc7ccccc7c6)cc5c43)cc2C(F)(F)F)CC1` the Potency [1] was “inactive”, the Potency [2] was “inactive” and the Potency [3] was 9270 nM (active). The Potency [4] was “inactive”, the Potency [5] was “inactive” and the Potency [6] was “inactive”. The Potency [8] was 8270 nM (active), the Potency [9] was “inactive” and the Potency [10] was “inactive”. For the same compound, the Potency [12] was “inactive”, the Potency [13] was “inactive” and the Potency [14] was “inactive”. For the same compound, the Potency [15] was “inactive” and the Potency [16] was “inactive”.

For `CCOC(=O)[C@H](CCc1ccccc1)N[C@@H](C)C(=O)N1CCCC1C(=O)O` (some centres not stated), the Potency [1] was 7370 nM (active), the Potency [2] was 4140 nM (active) and the Potency [3] was 14700 nM (active). For the same compound, the Potency [5] was 9270 nM (active), the Potency [8] was 7370 nM (active) and the Potency [11] was 9270 nM (active). The Potency [12] was 13100 nM (active), the Potency [13] was 13100 nM (active) and the Potency [14] was 7370 nM (active). The Potency [16] was “inactive”.

With `COC(=O)[C@H](c1ccccc1Cl)N1CCc2sccc2C1` the Potency [1] was “inactive”, the Potency [2] was “inactive” and the Potency [3] was “inactive”. For the same compound, the Potency [4] was “inactive”, the Potency [5] was “inactive” and the Potency [6] was “inactive”. The Potency [17] was “inactive”, the Potency [7] was “inactive” and the Potency [8] was “inactive”. The Potency [9] was “inactive”, the Potency [10] was “inactive” and the Potency [11] was “inactive”. For the same compound, the Potency [12] was “inactive”, the Potency [13] was “inactive” and the Potency [14] was “inactive”. For the same compound, the Potency [15] was “inactive” and the Potency [16] was “inactive”.

In the case of `C[C@@]1(c2cc(-c3cncnc3)c(F)cc2F)CCSC(N)=N1`, the Potency [1] is reported as 20800 nM (active), the Potency [2] is reported as “inactive” and the Potency [3] is reported as 7370 nM (active). For the same compound, the Potency [20] was “inactive”, the Potency [7] was 11700 nM (active) and the Potency [8] was 8270 nM (active). The Potency [9] was “inactive”, the Potency [11] was 7370 nM (active) and the Potency [13] was “inactive”. The Potency [14] was “inactive”.

For `CSc1cccc(Nc2ncc3cc(-c4c(Cl)cccc4Cl)c(=O)n(C)c3n2)c1`, the Potency [1] was 2930 nM (active), the Potency [2] was 2080 nM (active) and the Potency [3] was 2610 nM (active). The Potency [6] was 2080 nM (active), the Potency [7] was 4140 nM (active) and the Potency [8] was 2930 nM (active). The Potency [10] was 3290 nM (active), the Potency [11] was 465 nM (active) and the Potency [12] was 369 nM (active). For the same compound, the Potency [13] was 3290 nM (active), the Potency [14] was 6570 nM (active) and the Potency [15] was 4650 nM (active). For the same compound, the Potency [16] was 2640 nM (active).

With `C=CC(=O)Nc1cccc(Sc2nc(Nc3ccc(N4CCN(C)CC4)cc3)ncc2Cl)c1` the Potency [1] was 8270 nM (active), the Potency [2] was 4140 nM (active) and the Potency [3] was 1040 nM (active). The Potency [4] was 23300 nM (active), the Potency [5] was 9270 nM (active) and the Potency [6] was 18500 nM (active). For the same compound, the Potency [17] was 14700 nM (active), the Potency [7] was 13100 nM (active) and the Potency [8] was 737 nM (active). For the same compound, the Potency [10] was 16500 nM (active), the Potency [11] was 10400 nM (active) and the Potency [12] was 5850 nM (active). For the same compound, the Potency [13] was 16500 nM (active), the Potency [14] was 9270 nM (active) and the Potency [15] was 14700 nM (active). The Potency [16] was 9350 nM (active).

Source: PubChem BioAssay (NCATS)
